Source: PubChem BioAssay (Tox21)
Values without a mark were called inactive. Results filed as inconclusive are left out. A call without a number means that no potency is given here. Active and inactive are the calls of the source. Unless noted, the call rests on the fitted dose curve; in most records, active means well fitted curve in the direction sought with a large enough effect in the repeat runs; inconclusive means weak or mixed curves; inactive means no such curve, though single readings can be large; an effect the other way counts as inactive or inconclusive.

Experiments:
[1] = qHTS assay to identify small molecule agonists of the estrogen receptor alpha (ER-alpha) signaling pathway in the presence of an antagonist - cell viability counter screen (AID 1259386);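 further: cells exposed to compounds for 22 h at 37 °C before the viability read; nearly all actives have a fitted effect of over 30% in size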; further: potency means the concentration at half of the fitted maximal effect
How it was run: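 Cell viability in VM7Luc4E2 cells (endogenous full-length ER-alpha) measured by CellTiter-Fluor fluorescence in the same wells as the luciferase screen. Cells pre-cultured 5 days in charcoal-stripped serum, then treated 22 h with compounds at 15 concentrations plus 10.0nM ICI-182,780.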

[2] = target: Progesterone receptor (Homo sapiens) (UniProt P06401); experiment: qHTS assay to identify small molecule agonists of the progesterone receptor (PR) signaling pathway (AID 1346784; calls by dose curve; further: nearly all actives have a fitted effect of over 30% in size)
Chain of Progesterone receptor (Homo sapiens) (P06401 whole entry, looked up): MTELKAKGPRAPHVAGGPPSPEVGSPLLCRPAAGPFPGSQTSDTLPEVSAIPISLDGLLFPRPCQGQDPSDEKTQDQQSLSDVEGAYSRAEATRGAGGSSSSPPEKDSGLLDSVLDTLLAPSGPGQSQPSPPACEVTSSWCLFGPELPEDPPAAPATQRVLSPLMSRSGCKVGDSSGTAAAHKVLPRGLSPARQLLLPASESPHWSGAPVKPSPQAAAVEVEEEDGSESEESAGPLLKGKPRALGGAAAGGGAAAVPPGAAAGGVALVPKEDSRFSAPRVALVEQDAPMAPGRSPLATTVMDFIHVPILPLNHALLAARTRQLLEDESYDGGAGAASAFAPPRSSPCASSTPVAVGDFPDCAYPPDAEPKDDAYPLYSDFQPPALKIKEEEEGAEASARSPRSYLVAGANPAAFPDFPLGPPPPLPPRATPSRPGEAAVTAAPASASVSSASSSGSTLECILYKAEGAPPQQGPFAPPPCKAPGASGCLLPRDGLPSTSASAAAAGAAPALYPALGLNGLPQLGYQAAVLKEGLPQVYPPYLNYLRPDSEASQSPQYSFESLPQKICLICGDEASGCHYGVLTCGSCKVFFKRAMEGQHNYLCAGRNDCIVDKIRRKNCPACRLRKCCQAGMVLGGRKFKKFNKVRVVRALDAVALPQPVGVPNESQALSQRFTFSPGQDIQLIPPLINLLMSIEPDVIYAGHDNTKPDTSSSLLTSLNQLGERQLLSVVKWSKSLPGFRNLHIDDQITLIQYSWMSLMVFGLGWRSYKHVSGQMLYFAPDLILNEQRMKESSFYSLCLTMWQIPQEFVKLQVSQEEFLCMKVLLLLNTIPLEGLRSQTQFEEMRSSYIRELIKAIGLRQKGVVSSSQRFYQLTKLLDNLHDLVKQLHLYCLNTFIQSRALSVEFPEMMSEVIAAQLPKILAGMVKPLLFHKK
How it was run: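 Reporter assay, GripTite PR-UAS-bla HEK 293T cells: 16 hr exposure to DMSO-dissolved compounds at 37C, 5% CO2, in steroid-depleted (2% charcoal-stripped FBS) medium; beta-lactamase measured by FRET fluorescence.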

[3] = qHTS assay to identify small molecule antagonists of the progesterone receptor (PR) signaling pathway - cell viability counter screen (AID 1346798); further: nearly all actives have a fitted effect of over 50% in size; further: potency means the concentration at half of the fitted maximal effect
How it was run: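 In the same plates used for the beta-lactamase readout, cell viability of compound- and R5020-treated PR-UAS-bla HEK293T cells (16 hr, 37C) was assessed by CellTiter-Glo luminescence.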

[4] = qHTS assay to identify small molecule agonists of the progesterone receptor (PR) signaling pathway - cell viability counter screen (AID 1346799; calls by dose curve; further: nearly all actives have a fitted effect of over 45% in size; further: potency means the concentration at half of the fitted maximal effect)
How it was run: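 Multiplexed viability read: CellTiter-Glo luminescence, 30 min RT, following LiveBLAzer FRET measurement on PR-UAS-bla HEK293T cells exposed to compounds 16 hr.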

[5] = qHTS assay to identify small molecule antagonists of the TGF-beta/Smad signaling pathway - cell viability counter screen (AID 1346824); further: nearly all actives have a fitted effect of over 50% in size
How it was run: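 SBE-bla HEK 293T cells were plated overnight at 37 C, then given compounds in DMSO plus TGF-beta1 (added as 0.25 ng/mL solution) for 5 hr. After the bla read, CellTiter-Glo was added to the same wells and luminescence read after 30 min at room temperature.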

[6] = qHTS assay to identify small molecule agonists of the TGF-beta/Smad signaling pathway - cell viability counter screen (AID 1346829); further: top concentration of the series differs between compounds; nearly all actives have a fitted effect of over 45% in size
How it was run: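 CellTiter-Glo luminescence readout; SBE-bla HEK 293T cells, overnight plating, compound 5 hr at 37 C/5% CO2, then bla substrate 2 hr RT, then CellTiter-Glo 30 min RT.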

[7] = qHTS assay to identify small molecule agonists of the TGF-beta/Smad signaling pathway (AID 1346859; active means well fitted activation curve with a large enough effect in the signal ratio in the repeat runs, not every such curve was filed as active; the % refers to the signal ratio; further: series mostly up to about 77 µM)
How it was run: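 Screening used HEK 293T SBE-bla cells at 4,000/well. Test agents: 5 hr, 37 C. Detection: FRET substrate, 2 hr RT, then excitation 405 nm with emissions at 460 and 530 nm.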

[8] = target: Thyrotropin-releasing hormone receptor (Homo sapiens) (UniProt P34981); experiment: qHTS assay to identify small molecule antagonists of the thyrotropin-releasing hormone receptor (TRHR) signaling pathway (AID 1346877; active means well fitted inhibition curve with a large enough effect in the repeat runs, not every such curve was filed as active; further: series mostly up to about 51 µM)
Chain of Thyrotropin-releasing hormone receptor (Homo sapiens) (P34981 whole entry, looked up): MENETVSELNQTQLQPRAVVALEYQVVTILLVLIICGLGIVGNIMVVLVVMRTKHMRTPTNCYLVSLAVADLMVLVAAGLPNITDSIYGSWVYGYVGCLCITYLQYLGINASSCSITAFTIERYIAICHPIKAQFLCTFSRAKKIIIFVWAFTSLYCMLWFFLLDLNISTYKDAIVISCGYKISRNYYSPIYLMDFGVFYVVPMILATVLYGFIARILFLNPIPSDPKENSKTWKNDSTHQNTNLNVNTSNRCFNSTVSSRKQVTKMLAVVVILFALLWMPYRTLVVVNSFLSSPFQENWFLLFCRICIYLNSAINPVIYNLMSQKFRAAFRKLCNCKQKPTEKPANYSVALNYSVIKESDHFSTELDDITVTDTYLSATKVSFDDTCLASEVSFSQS
How it was run: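 TRHR-expressing HEK293 cells loaded with calcium dye for 2 h at 37 C; compounds pre-incubated 5 min at room temperature before TRH challenge at 1 nM final. Intracellular calcium fluorescence read kinetically for 3 min; 15 concentrations in triplicate.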

[9] = target: Thyrotropin-releasing hormone receptor (Homo sapiens) (UniProt P34981); experiment: qHTS assay to identify small molecule agonists of the thyrotropin-releasing hormone receptor (TRHR) signaling pathway (AID 1346891; calls by dose curve; further: series mostly up to about 58 µM)
How it was run: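 Readout was intracellular calcium fluorescence in TRHR-Hek293 cells. Cells were incubated 18 h, dye-loaded 2 h at 37 °C, and treated with compound in agonist mode.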

[10] = target: Progesterone receptor (Homo sapiens) (UniProt P06401); experiment: qHTS assay to identify small molecule antagonists of the progesterone receptor (PR) signaling pathway (AID 1346795; active means well fitted inhibition curve with a large enough effect in the signal ratio in the repeat runs, not every such curve was filed as active; the % refers to the signal ratio; further: potency means the concentration at half of the fitted maximal effect)
How it was run: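 Stimulus R5020 at 1 nM final; cells HEK293T PR-UAS-bla; medium with 2% charcoal-stripped FBS; compound exposure 16 hr at 37C, 5% CO2; detection by FRET beta-lactamase substrate, 2 hr, room temperature.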

Compound: CCOP(=O)(N=C1SCCS1)OCC
- Potency [1]: inactive
- Potency [2]: inactive
- Potency [3]: inactive
- Potency [4]: inactive
- Potency [5]: inactive
- outcome [6]: inactive
- outcome [7]: inactive
- outcome [8]: inactive
- outcome [9]: inactive

Compound: CN1C(=S)CN=C(c2ccccc2)c2cc(Cl)ccc21
- Potency [1]: inactive
- Potency [2]: inactive
- Potency [10]: 21.1 µM (active)
- Potency [5]: inactive
- outcome [6]: inactive
- outcome [7]: inactive
- outcome [8]: inactive
- outcome [9]: inactive

Compound: CCCSC(=O)Cl
- Potency [1]: inactive
- Potency [2]: inactive
- Potency [3]: inactive
- Potency [4]: inactive
- Potency [5]: inactive
- outcome [6]: inactive

Compound: CC(=O)[C@H]1CC[C@H]2[C@@H]3CC[C@H]4C[C@H](O)CC[C@]4(C)[C@H]3C(=O)C[C@]12C
- Potency [1]: inactive
- Potency [2]: inactive
- Potency [3]: inactive
- Potency [4]: inactive
- Potency [5]: inactive
- outcome [6]: inactive
- outcome [7]: inactive
- outcome [8]: inactive
- outcome [9]: inactive

Compound: CC1CCCCC1NC(=O)Nc1ccccc1 (centres undefined)
- Potency [1]: inactive
- Potency [2]: inactive
- Potency [3]: inactive
- Potency [4]: inactive
- Potency [5]: inactive
- outcome [6]: inactive
- outcome [7]: inactive
- outcome [8]: inactive
- outcome [9]: inactive

Compound: CCN(CC)C(=O)[C@@H]1C=C2c3cccc4[nH]cc(c34)C[C@H]2N(C)C1
- Potency [1]: 56.7 µM (active)
- Potency [2]: inactive
- Potency [10]: inactive
- Potency [5]: inactive
- outcome [6]: inactive
- outcome [7]: inactive
- outcome [8]: inactive
- outcome [9]: inactive

Compound: CCOP(=S)(OCC)SCSP(=S)(OCC)OCC
- Potency [1]: inactive
- Potency [2]: inactive
- Potency [3]: inactive
- Potency [4]: inactive
- Potency [5]: inactive
- outcome [6]: inactive
- outcome [7]: inactive
- outcome [8]: inactive
- outcome [9]: inactive

Compound: O=C1OC(c2ccc(O)c(S(=O)(=O)O)c2)(c2ccc(O)c(S(=O)(=O)O)c2)c2c(Br)c(Br)c(Br)c(Br)c21
- Potency [1]: inactive
- Potency [2]: inactive
- Potency [3]: inactive
- Potency [4]: inactive
- Potency [5]: inactive
- outcome [6]: inactive
- outcome [7]: inactive

Compound: CCC1(c2ccccc2)C(=O)N=C(O)NC1=O (centres undefined)
- Potency [1]: inactive
- Potency [2]: inactive
- Potency [10]: inactive
- Potency [5]: inactive
- outcome [6]: inactive
- outcome [7]: inactive
- outcome [8]: inactive
- outcome [9]: inactive

Compound: Fc1cc(Br)ccc1CBr
- Potency [1]: inactive
- Potency [2]: inactive
- Potency [3]: inactive
- Potency [4]: inactive
- Potency [5]: inactive
- outcome [6]: inactive
- outcome [7]: inactive
- outcome [8]: inactive
- outcome [9]: inactive

Compound: C1CCC(C2CCCCC2)CC1
- Potency [1]: inactive
- Potency [2]: inactive
- Potency [3]: 15.4 µM (active)
- Potency [4]: 8.63 µM (active)
- Potency [5]: inactive
- outcome [6]: inactive
- outcome [7]: inactive
- outcome [8]: inactive
- outcome [9]: inactive

Compound: CCOC(=O)C(c1c(O)c2ccccc2oc1=O)c1c(O)c2ccccc2oc1=O
- Potency [1]: inactive
- Potency [2]: inactive
- Potency [10]: inactive
- Potency [5]: inactive
- outcome [6]: inactive
- outcome [8]: inactive
- outcome [9]: inactive

Compound: CSc1ccc(C(=O)C(C)(C)N2CCOCC2)cc1
- Potency [1]: inactive
- Potency [2]: inactive
- Potency [10]: 27.3 µM (active)
- Potency [5]: inactive
- outcome [6]: inactive
- outcome [7]: inactive
- outcome [8]: inactive
- outcome [9]: inactive

Compound: CSc1nc(N=[N+]=[N-])nc(NC(C)C)n1
- Potency [1]: inactive
- Potency [2]: inactive
- Potency [3]: inactive
- Potency [4]: inactive
- Potency [5]: inactive
- outcome [6]: inactive
- outcome [7]: inactive
- outcome [8]: inactive
- outcome [9]: inactive

Compound: CCN(CC)c1nc(C)cc(OP(=S)(OC)OC)n1
- Potency [1]: inactive
- Potency [2]: inactive
- Potency [3]: inactive
- Potency [4]: inactive
- Potency [5]: inactive
- outcome [6]: inactive
- outcome [7]: inactive
- outcome [8]: inactive
- outcome [9]: inactive

Compound: Nc1ccccc1Cl
- Potency [1]: inactive
- Potency [2]: inactive
- Potency [3]: inactive
- Potency [4]: inactive
- Potency [5]: inactive
- outcome [6]: inactive
- outcome [7]: inactive

Compound: CCC1(c2ccccc2)C(=O)NC(=O)NC1=O
- Potency [1]: inactive
- Potency [2]: inactive
- Potency [3]: inactive
- Potency [4]: inactive
- Potency [5]: inactive
- outcome [6]: inactive
- outcome [7]: inactive
- outcome [8]: inactive
- outcome [9]: inactive

Compound: c1cc2c(c(N3CCNCC3)c1)OCCO2
- Potency [1]: inactive
- Potency [2]: inactive
- Potency [3]: inactive
- Potency [4]: inactive
- Potency [5]: inactive
- outcome [6]: inactive
- outcome [7]: inactive
- outcome [8]: inactive
- outcome [9]: inactive

Compound: CC1(C(=O)Nc2ccc(O)c(Cl)c2Cl)CCCCC1
- Potency [1]: inactive
- Potency [2]: inactive
- Potency [10]: 27.3 µM (active)
- Potency [5]: inactive
- outcome [6]: inactive
- outcome [7]: inactive
- outcome [8]: inactive
- outcome [9]: inactive

Compound: O=C1CN2CCOC2(c2ccccc2Cl)c2cc(Cl)ccc2N1 (centres undefined)
- Potency [1]: inactive
- Potency [2]: inactive
- Potency [3]: inactive
- Potency [4]: inactive
- Potency [5]: inactive
- outcome [6]: inactive
- outcome [7]: inactive

Compound: OC(c1ccc(F)cc1)(c1cncnc1)c1ccccc1Cl (centres undefined)
- Potency [1]: inactive
- Potency [2]: inactive
- Potency [3]: inactive
- Potency [4]: inactive
- Potency [5]: inactive
- outcome [6]: inactive
- outcome [7]: inactive
- outcome [8]: inactive
- outcome [9]: inactive

Compound: COC(=O)c1c(C(F)F)nc(C(F)(F)F)c(C2=NCCS2)c1CC(C)C
- Potency [1]: inactive
- Potency [2]: inactive
- Potency [3]: inactive
- Potency [4]: inactive
- Potency [5]: inactive
- outcome [6]: inactive
- outcome [7]: inactive
- outcome [8]: inactive
- outcome [9]: inactive

Compound: CCC/C(=N\OCC)C1=C(O)CC(CC(C)SCC)CC1=O (centres undefined)
- Potency [1]: inactive
- Potency [2]: inactive
- Potency [3]: inactive
- Potency [4]: inactive
- Potency [5]: inactive
- outcome [6]: inactive
- outcome [7]: inactive
- outcome [8]: inactive
- outcome [9]: inactive

Compound: CCCCOC(=O)c1ccccc1C(=O)O
- Potency [1]: inactive
- Potency [2]: inactive
- Potency [10]: inactive
- Potency [5]: inactive
- outcome [6]: inactive
- outcome [7]: inactive

Compound: O=C(N[C@H]1CN2CCC1CC2)c1cc2ccoc2cn1
- Potency [1]: inactive
- Potency [2]: inactive
- Potency [3]: inactive
- Potency [4]: inactive
- Potency [5]: inactive
- outcome [6]: inactive
- outcome [7]: inactive
- outcome [8]: inactive
- outcome [9]: inactive

Compound: N#Cc1ccncc1
- Potency [1]: inactive
- Potency [2]: inactive
- Potency [3]: inactive
- Potency [4]: inactive
- Potency [5]: inactive
- outcome [6]: inactive
- outcome [7]: inactive

Compound: CCCSP(=O)(OCC)Oc1ccc(Br)cc1Cl (centres undefined)
- Potency [1]: inactive
- Potency [2]: inactive
- Potency [10]: 11.8 µM (active)
- Potency [5]: inactive
- outcome [6]: inactive
- outcome [7]: inactive
- outcome [8]: inactive
- outcome [9]: inactive

Compound: CNC(=O)N(C)c1nc2ccccc2s1
- Potency [1]: inactive
- Potency [2]: inactive
- Potency [3]: inactive
- Potency [4]: inactive
- Potency [5]: inactive
- outcome [6]: inactive
- outcome [7]: inactive
- outcome [8]: inactive
- outcome [9]: inactive

Compound: OCCBr
- Potency [1]: inactive
- Potency [2]: inactive
- Potency [3]: inactive
- Potency [4]: inactive
- Potency [5]: inactive
- outcome [6]: inactive
- outcome [7]: inactive
- outcome [8]: inactive
- outcome [9]: inactive
